Measured values: the supplement of paper PMC11634586
Counter-ions that a name gives are not always drawn. A number with no mark means an inactive call.

Tested on: NCI-H1688
Experiment: inhibition of cell viability relative to untreated control (fraction); higher = stronger growth inhibition, active = 0.5 or more
Conditions: 30 µM; 24 h
Method in brief: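 NCI-H1688 small cell lung cancer cells were seeded at 3 × 10^3 cells/well in 96-well plates and treated 24 h later with a natural compound library (TargetMol) at 30 µM for 24 h, at 37°C with 5% CO2. Viability was read in triplicate with Cell Counting Kit-8 as absorbance at 450 nm. Inhibition of cell viability is expressed as a fraction, derived from viability normalised to the untreated control.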

| Structure (SMILES) | inhibition of cell viability |
| --- | --- |
| COc1ccc(C2CC(=O)c3c(O)cc(OC4OC(COC5OC(C)C(O)C(O)C5O)C(O)C(O)C4O)cc3O2)cc1OC (configuration not stated) [Methyl hesperidin] | 0.00735 |
| Cc1cccc2c3c(ccc12)C1=C(C(=O)C3=O)[C@@H](C)CO1 [Dihydrotanshinone I] | 0.992 (active) |
| CC(=O)Oc1c(C)c(C)c2c(c1C)CCC(C)(CCC[C@H](C)CCC[C@H](C)CCCC(C)C)O2 (some centres not stated) [Vitamin E Acetate] | -0.0362 |
| Cc1c(S(=O)(=O)O)oc2c1C(=O)C(=O)c1c-2ccc2c1CCCC2(C)C [Tanshinone IIA-sulfonic sodium] | -0.0961 |
| CC(C)=CCC[C@](C)(O[C@@H]1O[C@H](CO)[C@@H](O)[C@H](O)[C@H]1O)[C@H]1CC[C@]2(C)[C@@H]1[C@H](O)C[C@@H]1[C@@]3(C)CC[C@H](O)C(C)(C)[C@@H]3[C@@H](O[C@@H]3O[C@H](CO)[C@@H](O)[C@H](O)[C@H]3O[C@@H]3O[C@@H](C)[C@H](O)[C@@H](O)[C@H]3O)C[C@]12C [Ginsenoside Re] | -0.0285 |
| O=C1O[C@H]([C@H](O)CO)C([O-])=C1O.[Na+] [Sodium erythorbate] | 0.0513 |
| COc1cc(CO)ccc1O [Vanillyl Alcohol] | -0.235 |
| OC[C@H]1O[C@@H](Oc2ccc(O)cc2)[C@H](O)[C@@H](O)[C@@H]1O [Arbutin] | -0.263 |
| O=C(O)[C@H]1O[C@@H](Oc2cc3oc(-c4ccc(O)cc4)cc(=O)c3c(O)c2O)[C@H](O)[C@@H](O)[C@@H]1O [Breviscapin] | 0.262 |
| Cc1cccc(C)c1NC(=O)c1ccccc1C(=O)O [Ftaxilide] | -0.0604 |
| C1CCN2C[C@@H]3C[C@@H](CN4CCCC[C@@H]34)[C@H]2C1 [(-)-Sparteine sulfate pentahydrate] | 0.237 |
| C[C@@H]1O[C@@H](Oc2c(-c3ccc(O)c(O)c3)oc3cc(O)cc(O)c3c2=O)[C@H](O)[C@H](O)[C@H]1O [Quercitrin] | 0.325 |
